This is part of a sample that, as a whole, favours compounds with a hit. Of some 83,000 tested, about 20% had one in any assay.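 In brief: 96-well plates, 48 h treatment, single concentration, percent growth endpoint.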 Unmarked numbers belong to inactive results. Calls of active or inactive are those of the source. Rule for the calls: active = growth percent below 10; inactive = the rest.
Test system: MDA-MB-468 breast
Assay: NCI-60 one-dose screen, 48 h (100 = growth as untreated, 0 = no growth, -100 = all killed)
Conditions: 10 µM unless noted

## c1cncc(CNc2ccccc2-c2nnc(Nc3ccc4c(c3)OCCO4)o2)c1
  growth: -0.422% (active)

## COc1ccc(/C=C(\C#N)c2cc3ccccc3[nH]2)cc1
  growth: 17.7%

## Nc1cc2c(cc1Cl)C(=O)c1ccccc1C2=O
  growth: 70.2%

## CC(Br)C(O)c1cc2c(cc1Br)OCO2 (stereo not given)
  growth: 108%

## C=CC(=O)OCCCCCCCC
  growth: 106%

## Nc1c(C(=O)Nc2ccc(C(F)(F)F)cc2)sc2nc(-c3cnccn3)cc(-c3cccs3)c12
  growth: 69.9%

## Cc1ccccc1Cn1cnc2ccc(-c3cc(NC(=O)c4ccc(NC5CCN(C)CC5)cc4)n[nH]3)cc21
  growth: 94.5%

## CC[C@@H]1C(=O)N(C)c2cnc(Nc3ccc(C(=O)NC4CCC(N5CCN(CC6CC6)CC5)CC4)cc3OC)nc2N1C(C)C (stereo not given in full)
  growth: -54.1% (active)

## Cc1ccc(NC(=O)CN2CCOCC2)cc1Cl
  growth: 99.1%

## CC(C)COC(=O)COC(=O)OCCOCCOC(=O)OCC(=O)OCC(C)C
  growth: 105%

## COc1ccc(/C=C2\CCC3C(CCCC34OCCO4)C2=O)cc1 (stereo not given)
  growth: 70.5%

## COc1nc2c(cc1S(=O)(=O)c1ccccc1)CCc1c-2cnn1Cc1ccccc1
  growth: 45.7%

## COc1nc(/C=C\Nc2ccc3c(c2)OCCOCCOCCOCCO3)nc(OC)n1
  growth: 108%

## Cc1c(C(=O)N[C@@H](Cc2ccccc2)C(=O)C(=O)NCCc2ccccc2)[nH]c2ccccc2c1=O
  growth: 110%

## CCOc1cccnc1/C=N/NC(N)=S
  growth: 52.7%

— PubChem BioAssay (NCI)
